Compounds with a hit are over-represented: about 19% of the library has one in this group of screens.
HT1080NT lethal – qHTS for induction of synthetic lethality in tumor cells producing 2HG: qHTS for the HT-1080-NT fibrosarcoma cell line; 360,000 compounds, 1.6% hits; Potency, µM (doses to about 46.1 µM), for inactives: at the top dose activity, negative = less viability, usual class: cytotoxic; HT-1080-NT fibrosarcoma viability, CellTiter-Glo ATP luminescence, 48 h;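 also: NT is the 2HG producing partner of a matched IDH1 knockdown line; potency is read from the fitted curve at half-maximal effect; 0% = DMSO-treated cells and -100% = media-only wells without cells; nearly all actives have a fitted effect of over 55% in size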
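Viability of the 2HG-overproducing fibrosarcoma line after 48 hours of compound exposure at 37 degrees C was determined by luminescence with CellTiter-Glo, and concentration-effect curves were then fitted and categorized.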
HT1080 IDH1KD tx – qHTS for induction of synthetic lethality in tumor cells producing 2HG: qHTS for the HT-1080-IDH1KD cell line | HT-1080 IDH1 knockdown viability, ATP luminescence, 48 h | Potency, µM (series often up to 46.1 µM), for inactives: top-dose activity, negative = toxicity, actives largely listed as cytotoxic | 360,000 compounds, 2% hits | AID 686971, 2013;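 also: potency is read from the fitted curve at half-maximal effect; 0% = DMSO wells and -100% = cell-free medium wells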
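Cytotoxicity counter-line: IDH1KD HT-1080, 48 h, CellTiter-Glo. Curves classed by r2, magnitude and activity.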
IL-1B inflam inh – qHTS for Inhibitors of Inflammasome Signaling: IL-1-beta AlphaLISA Primary Screen. THP-1 LPS/ATP IL-1B secretion, AlphaLISA, 16 h; stronger effect = lower value. activity change, % at 57.5 µM. 360,000 compounds, 4.7% hits; in the data active = activity change below about -50%; inconclusive = mostly about -30% to -49%
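Secreted IL-1B measured by AlphaLISA bead assay after 16 h compound exposure of THP-1 cells; compounds (final up to 57.5 uM) added 1 h before LPS (250 ng/mL) and ATP (1.25 mM) stimulation; lower signal means less secretion.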
TDP1 cell noCPT – qHTS for Inhibitors of human tyrosyl-DNA phosphodiesterase 1 (TDP1): qHTS in cells in absence of CPT. AID 686978, 2013. Potency, µM (highest dose often 46.2 µM), for the others: at the top dose activity change, negative = growth inhibition, most hits filed as inhibitors. DT40 Tdp1-/- hTDP1 cells, no CPT, ATP luminescence, 48 h. 420,000 compounds, 15% hits; also: potency is read from the fitted curve at half-maximal effect; nearly all actives have a fitted effect of over 55% in size
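DT40 Tdp1-/-;hTDP1 cells, no CPT (DMSO vehicle only), 400 cells/well; compounds pin-transferred; ≥48 hr, 37 °C; CellTiter-Glo 30 min RT dark, luminescence read.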
ELG1 DNA repair – qHTS screen for small molecules that inhibit ELG1-dependent DNA repair in human embryonic kidney (HEK293T) cells expressing luciferase-tagged ELG1 | HEK293T ELG1-luciferase reporter, luminescence, 16 h; DNA damage induced by 5-fluorouridine | Potency, µM (highest dose often 46.1 µM), for the others: at the top dose activity change, negative = inhibition, actives largely listed as inhibitors | 330,000 compounds, 2.3% hits | AID 504467, 2011; also: potency is read from the fitted curve at half-maximal effect; nearly all actives have a fitted effect of over 55% in size
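DMSO vehicle served as the neutral condition. Each well held 2,000 cells given 5-fluorouridine plus compound; after 16 hr at 37 °C/5% CO2, ONE-Glo was added and luciferase measured 30 min later.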
DT40 TDP1 CPT – qHTS for Inhibitors of human tyrosyl-DNA phosphodiesterase 1 (TDP1): qHTS in cells in presence of CPT. chicken DT40 Tdp1-/-;hTDP1 cells + 20 nM CPT, ATP luminescence, 48 h. 420,000 compounds, 12% hits. Potency, µM (series often up to 46.2 µM), without a hit: at the top dose activity change, negative = growth inhibition, actives largely listed as inhibitors. AID 686979, 2013; also: potency is read from the fitted curve at half-maximal effect; nearly all actives have a fitted effect of over 55% in size
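Chicken DT40 Tdp1-/- cells complemented with human TDP1, 400 cells/well, exposed to compounds plus 20 nM camptothecin for at least 48 h at 37 C; viability read as ATP content by CellTiter-Glo luminescence.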
* = called active by the depositor; ? = inconclusive; / = no result given; [ ] = dose if it differs, or a comment. Unless noted, calls follow the shape of the dose curve; as a rule, active = well fitted curve in the direction sought with a large enough effect; inconclusive = small, poorly fitted or top-dose-only effect, or another doubt; inactive = no such curve, though single readings can be large; an effect the other way counts as inactive or inconclusive. Unless noted, % is scaled to controls: 0 for no effect and ±100 for the full control effect.

SMILES	HT1080NT lethal	HT1080 IDH1KD tx	IL-1B inflam inh	TDP1 cell noCPT	ELG1 DNA repair	DT40 TDP1 CPT
Clc1ccc2c(c1)C(N1CCNCC1)Cc1ccccc1S2 (centres undefined)	?	18µM*	-100*	23µM*	?	?
Cc1ccc(S(=O)(=O)N(CCCc2c(C)nc[nH]c2=O)c2ccccc2)cc1	5%	4%	-8	-27%	/	?
C=Cc1cnc([N+](=O)[O-])n1C	1%	3%	8	?	/	?
Cc1c(C(=O)N2CCN(Cc3ccc4c(c3)OCO4)CC2)sc2ncnc(N3CCN(c4ccccc4F)CC3)c12	?	18µM*	?	8.2µM*	6.5µM*	18µM*
O=C(CN1C(=O)NC2(CCCC2)C1=O)NC(c1ccccc1)c1ccccc1	-3%	-10%	-82*	16µM*	-4%	?
Cc1noc(C)c1/C=N/Nc1ccccn1	18%	29%	-70*	-19%	?	-2%
O=C(NC(=O)c1cc([N+](=O)[O-])ccc1Cl)C1=C(N2CCCC2)COC1=O	7%	-2%	-23	-18%	?	?
O=c1c2sc3ccccc3c2n(Cc2ccccc2Cl)c(=O)n1Cc1ccccc1	/	/	/	-23%	/	-18%
CCN(CC)S(=O)(=O)c1ccc(C(O)=C(C#N)c2nc3ccccc3n2C)cc1	-16%	-6%	-72*	13µM*	/	16µM*
CCCC[C@@H]1Cc2[nH][nH]c(=O)c2[C@@H](c2ccc(Cl)cc2)O1	-19%	1%	3	-21%	/	-14%
COc1cccc(CNC(=O)[C@@H]2CCCN2C(=O)[C@H]2CCCCN2S(=O)(=O)c2ccc(OC)c(C)c2)c1	1%	0%	-3	21µM*	/	?
CCCCCCCCN1C(=O)[C@H](CC(=O)N2CCN(C(=O)C3CC3)CC2)C[C@@]2(C(=O)OCC)CCCC=C12	?	?	-66*	23µM*	/	23µM*
CC(=O)Nc1ccc(C(=O)OCC(=O)c2cccc([N+](=O)[O-])c2)cc1	7%	11%	28	11%	7%	-25%
COc1ccc(-n2nc(C(=O)NCC(=O)N3CCN(c4ccc(F)cc4)CC3)c3ccccc3c2=O)c(OC)c1	9%	0%	-19	?	?	21µM*
COc1cc(/C=N/NC(=O)c2nnn(-c3nonc3N)c2C)ccc1OCc1ccc(Cl)cc1	16%	11%	-6	?	/	?
Cc1cccc(Nc2cc(C)nc3nc(-c4ccccc4)nn23)c1	/	/	/	-10%	/	-24%
Nc1nc(Cl)c2ncn(C3OC(CO)C(O)C3O)c2n1 (centres undefined)	-3%	?	6	?	/	?
CC1CCc2cc(F)ccc2N1C(=O)CCl (centres undefined)	?	?	-97*	6.5µM*	16%	5.8µM*
CC(c1ccco1)N(C(=O)c1ccc(F)cc1)c1ccccn1 (centres undefined)	?	-4%	9	?	4%	-10%
F[B-](F)(F)c1cc2ccccc2s1	-7%	3%	-70*	-29%	/	-24%
O=C(OC1C2CCC1C1CN(CCc3ccccc3)CC12)c1ccccc1 (centres undefined)	-11%	-18%	-67*	16µM*	?	?
Cc1cccc(C(=O)OCC(=O)NC23CC4CC(CC(C4)C2)C3)c1O	-3%	-17%	-9	18µM*	?	9.2µM*
CCc1nc(N2CCCC2C(=O)O)c2oc3ccccc3c2n1 (centres undefined)	-1%	4%	13	3%	0%	-5%
COc1ccc(C2C=C(c3ccc(Br)cc3)Nc3nnnn32)c(OC)c1 (centres undefined)	/	/	/	23µM*	/	-98%
O=C(C=Cc1ccccc1)c1ccc([N+](=O)[O-])cc1	?	?	-27	18µM*	/	?
SMILES	HT1080NT lethal	HT1080 IDH1KD tx	IL-1B inflam inh	TDP1 cell noCPT	ELG1 DNA repair	DT40 TDP1 CPT
COC(=O)c1[nH]c2ccccc2c1NC(=O)CN1CCN(c2cccc(Cl)c2)CC1	-14%	-14%	-17	16µM*	?	26µM*
CCNc1ncc2nc(-c3cccs3)c(=O)n(Cc3cccc(OC)c3)c2n1	/	/	/	-3%	/	-15%
COc1cc(C(=O)/C=C/c2cccnc2)c([N+](=O)[O-])cc1OC	?	?	-100*	5.8µM*	?	5.2µM*
CCOC(=O)C(=CNc1ccc(NC2=NCC(C)S2)cc1)C(=O)OCC (centres undefined)	13%	7%	-7	6.5µM*	6.5µM*	9.2µM*
CN(c1ccccc1)S(=O)(=O)c1cccc(NC(=O)c2cc(=O)c3ccccc3o2)c1	-20%	-26%	-52*	12µM*	15µM*	16µM*
COc1ccc(C(=O)Nn2c(C)nc3ccccc3c2=O)cc1[N+](=O)[O-]	-1%	5%	-8	-2%	-8%	7%
COc1ccccc1N1CCN(S(=O)(=O)CCNC(=O)COc2ccc(C(C)C)cc2)CC1	/	/	/	16µM*	/	?
C[C@H]1CN=C(N(C)C)N1CCC1CCCCC1	3%	2%	12	16µM*	15%	?
C=CCc1cc(OC)ccc1OCCCCn1cncn1	7%	5%	30	-23%	-21%	-19%
COC(=O)c1ccccc1NC(=O)c1ccc2c(c1)CCN2S(=O)(=O)c1ccc(Cl)cc1	/	/	/	-9%	/	-17%
Cc1cccc(OCc2nc(-c3ccccn3)n[nH]2)c1	-11%	-3%	13	15µM*	/	21µM*
OC1(c2cccnc2)CCN(Cc2ccc3c(c2)CN(Cc2cccc4nccnc24)CCO3)CC1	/	/	/	-29%	/	-3%[9.04 µM]
COc1ccc2c(c1)c1c(c(=O)n(-c3ccccc3)c(=O)n1CC(=O)NCc1ccc(C)cc1)n2C	/	/	/	-30%	/	-23%
C[C@@H]1CN([C@@H](C)CO)S(=O)(=O)c2ccc(Br)cc2O[C@H]1CN(C)C(=O)c1cccc(F)c1	9%	8%	-15	?	/	-6%

High-throughput results deposited in PubChem by National Center for Advancing Translational Sciences (NCATS).
